According to PubChem BioAssay (NCATS):
Results filed as inconclusive are left out. Active and inactive are the calls of the source. Calls follow the shape of the dose curve; as a rule, active = well fitted curve in the direction sought with a large enough effect; inconclusive = small, poorly fitted or top-dose-only effect, or another doubt; inactive = no such curve, though single readings can be large; an effect the other way counts as inactive or inconclusive.

Assays:
[1] = tested on: CRL-7250; assay: Cytotoxic Profiling of Annotated Libraries Using Quantitative High-Throughput Screening (AID 1296008); conditions: Five cell lines viability, CellTiter-Glo ATP luminescence, 48-72 h; max response: active compounds read low; also: nearly all actives have a fitted effect of over 60% in size; as to max response: % is scaled to controls: 0 for no effect and ±100 for the full control effect
Summary of the method: (§1)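 Cytotoxicity was measured as CellTiter-Glo ATP luminescence, read after 10 min at room temperature. Compound treatment of the cells lasted 48 or 72 hr at 37 degrees Celsius in a qHTS format.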

[2] = tested on: HEK293; assay: as above; conditions: Five cell lines viability, CellTiter-Glo ATP luminescence, 48-72 h; max response: active compounds read low
Summary of the method: as §1

[3] = tested on: HaCat; assay: as above; conditions: Five cell lines viability, CellTiter-Glo ATP luminescence, 48-72 h; max response: active compounds read low
Summary of the method: as §1

[4] = tested on: KB-3-1; assay: as above; conditions: Five cell lines viability, CellTiter-Glo ATP luminescence, 48-72 h; max response: active compounds read low
Summary of the method: as §1

[5] = tested on: NIH3T3; assay: as above; conditions: Five cell lines viability, CellTiter-Glo ATP luminescence, 48-72 h; max response: active compounds read low
Summary of the method: as §1

[6] = tested on: HACAT; assay: qHTS assay to identify novel small-molecules to repurpose for Merkel cell carcinoma treatment (AID 1296009); conditions: MCC and control cell lines, CellTiter-Glo viability, 72 h; at 44.8 µM (top of the series) unless noted; also: nearly all actives have a fitted effect of over 60% in size
Summary of the method: (§2)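 72 hr, 37 degree celsius; NPC 8-pt / MIPE 11-pt dose response; compound pinned in DMSO; CellTiter-Glo, 10 min RT, luminescence; normalized to no-cell and DMSO controls.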

[7] = tested on: HEK293T; assay: as above; conditions: MCC and control cell lines, CellTiter-Glo viability, 72 h; series mostly up to 44.8 µM
Summary of the method: as §2

[8] = tested on: C33A; assay: Primary qHTS to identify gynecologic anti-cancer compounds using libraries of approved drugs and bioactive compounds (AID 1345084); conditions: Gynecologic cancer cell panel viability, ATPlite luminescence, 48 h; series mostly up to 57.5 µM; also: % is scaled to controls: 0 for no effect and ±100 for the full control effect; nearly all actives have a fitted effect of over 55% in size
Summary of the method: (§3)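 48 h compound exposure at 37 C, 5% CO2; five-point qHTS. ATPlite luminescence readout of cell ATP.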

[9] = tested on: CAOV3; assay: as above; conditions: Gynecologic cancer cell panel viability, ATPlite luminescence, 48 h; series mostly up to 57.5 µM
Summary of the method: as §3

[10] = tested on: CASKI; assay: as above; conditions: Gynecologic cancer cell panel viability, ATPlite luminescence, 48 h; series mostly up to 57.5 µM
Summary of the method: as §3

[11] = tested on: Es-2; assay: as above; conditions: Gynecologic cancer cell panel viability, ATPlite luminescence, 48 h; series mostly up to 57.5 µM
Summary of the method: as §3

[12] = tested on: HeLa; assay: as above; conditions: Gynecologic cancer cell panel viability, ATPlite luminescence, 48 h; series mostly up to 57.5 µM
Summary of the method: as §3

O=C(COc1ccc(Cl)cc1)NC1CCC(NC(=O)COc2ccc(Cl)cc2)CC1 (stereo unspecified)
inactive: max response [1] 2.66% | outcome [2] | outcome [3] | max response [4] -4.12% | max response [5] -4.22% | outcome [6] | Potency [7] | Potency [8] | Potency [9] | Potency [10] | Potency [11] | Potency [12]

O=C1CC(c2ccc([N+](=O)[O-])cc2)=NN1c1ccccc1
inactive: outcome [1] | outcome [2] | outcome [3] | max response [4] 3.45% | max response [5] 2.7% | outcome [6] | Potency [7] | Potency [8] | Potency [9] | Potency [10] | Potency [11] | Potency [12]

C=CC1C(O[C@@H]2O[C@H](CO)[C@@H](O)[C@H](O)[C@H]2O)OC=C(C(=O)OC)C1CC(=O)O (stereo partly specified)
inactive: outcome [1] | outcome [2] | outcome [3] | max response [4] 9.2% | max response [5] 3.11% | outcome [6] inactive [at 17.4 µM] | Potency [7] | Potency [8] | Potency [9] | Potency [10] | Potency [11] | Potency [12]

COC(=O)C1=COC(O[C@@H]2O[C@H](CO)[C@@H](O)[C@H](O)[C@H]2O)/C(=C\COC(=O)c2ccc(OC3OC(CO)C(O)C(O)C3O)c(OC)c2)C1CC(=O)OCCc1ccc(O)cc1 (stereo partly specified)
inactive: max response [1] -6.94% | outcome [2] | outcome [3] | outcome [4] | max response [5] 1.16% | outcome [6] inactive [at 9.27 µM] | outcome [7] inactive [at 9.27 µM] | activity change, negative = cytotoxicity [8] 7.7% [at 11.6 µM] | activity change, negative = cytotoxicity [9] -8.27% [at 11.6 µM] | activity change, negative = cytotoxicity [10] 3.94% [at 11.6 µM] | activity change, negative = cytotoxicity [11] 1.38% [at 11.6 µM] | activity change, negative = cytotoxicity [12] 2.44% [at 11.6 µM]

COc1cc(/C=C/CO)ccc1O[C@@H]1O[C@H](CO)[C@@H](O)[C@H](O)[C@H]1O
inactive: max response [1] -3.79% | outcome [2] | outcome [3] | max response [4] 9.42% | outcome [5] | outcome [6] | Potency [7] | Potency [8] | Potency [9] | Potency [10] | Potency [11] | Potency [12]

C[C@@H]1O[C@@H](OC[C@H]2O[C@@H](OCCc3ccccc3)[C@H](O)[C@@H](O)[C@@H]2O)[C@H](O)[C@H](O)[C@H]1O
inactive: max response [1] -0.537% | outcome [2] | outcome [3] | outcome [4] | max response [5] 4.11% | outcome [6] inactive [at 17.4 µM] | Potency [7] | Potency [8] | Potency [9] | Potency [10] | Potency [11] | Potency [12]

CCC1CC2C(C)=CC3CCCCC3C2(C)C2(OC(=O)C(C)(O)OC2=O)O1 (stereo unspecified)
inactive: max response [1] 0.081% | outcome [2] | outcome [3] | outcome [4] | max response [5] 1.16% | outcome [6] | Potency [7] | Potency [8] | Potency [9] | Potency [10] | Potency [11] | Potency [12]

O=C1N(CC2CCCCN2)CCN1c1ccccc1 (stereo unspecified)
inactive: max response [1] -3.2% | outcome [2] | outcome [3] inactive; activator | outcome [4] | outcome [5] | outcome [6] inactive; activator | Potency [7] | Potency [8] | Potency [9] | Potency [10] | Potency [11] | Potency [12]

COc1c2c(c(C)c3c1C(=O)OC3)OC1(C)CC(O)C3(O)C(C)(C)OC(=O)CCC3(C)C1C2 (stereo unspecified)
inactive: max response [1] -8.09% | outcome [2] | outcome [3] | max response [4] 8.81% | outcome [5] | outcome [6] inactive [at 17.4 µM] | Potency [7] | Potency [8] | Potency [9] | Potency [10] | Potency [11] | Potency [12]

CC1CCC2(C)C(CC(O)C(O)C23CO3)C1(C)CCC1=CC(=O)OC1O (stereo unspecified)
inactive: max response [1] -22% | outcome [2] | outcome [3] inactive; activator | max response [4] 4.04% | max response [5] 3.09% | outcome [6] inactive; activator | Potency [7] | Potency [8] | Potency [9] | Potency [10] | Potency [11] | Potency [12]

C[C@]1(O)CC[C@@H]2C(C(=O)O)=CO[C@@H](O[C@@H]3O[C@H](COC(=O)c4ccc(O)cc4)[C@@H](O)[C@H](O)[C@H]3O)[C@@H]21
inactive: max response [1] 2.99% | outcome [2] | outcome [3] | max response [4] 9.39% | max response [5] 2.95% | outcome [6] inactive [at 17.4 µM] | Potency [7] | Potency [8] | Potency [9] | Potency [10] | Potency [11] | Potency [12]

C[C@@H]1CC[C@]2(C(=O)O)CC[C@]3(C)C(=CCC4[C@]5(C)C(CC[C@]43C)C(C)(C)[C@@H](O)[C@H](O)[C@@H]5O)C2[C@]1(C)O (stereo partly specified)
inactive: max response [1] -2.7% | outcome [2] | outcome [3] | outcome [4] | max response [5] -3.49% | outcome [6] inactive [at 17.4 µM] | Potency [7] | Potency [8] | Potency [9] | Potency [10] | Potency [11] | Potency [12]

Cc1nnc(C(C)C)n1C1CC2CCC(C1)N2CCC(NC(=O)C1CCC(F)(F)CC1)c1ccccc1 (stereo unspecified)
inactive: max response [1] -10.9% | outcome [2] | outcome [3] | max response [4] 8.02% | max response [5] -0.909% | outcome [6] | Potency [7] | Potency [8] | Potency [9] | Potency [10] | Potency [11] | Potency [12]
